Experimental findings from PubChem BioAssay AID2284383 (EPA ToxCast) are described below.

In the test the target is human Retinoic Acid Receptor gamma (RARg) Agonism, RARG (gene 5916) (UniProt P13631). Kind of test: ERF_TW_NR_COA_hRARG: Eurofins (ERF) Nuclear Receptor (NR) Functional Coactivator Assay for human Retinoic Acid Receptor gamma (RARg) Agonism. The protocol:
ERF_TW_NR_COA_hRARG is a biochemical, single-readout assay that uses extracted gene-proteins in a cell-free assay. Measurements were taken 16 hours after chemical dosing in a 96-well plate. […] It is designed to measure FRET using a type of binding reporter as detected by fluorescence intensity of AM580 with fluorimetry technology.Data from the assay component ERF_TW_NR_COA_hRARG was analyzed at the assay endpoint, ERF_TW_NR_COA_hRARG, in the positive analysis fitting direction relative to DMSO as the negative control and baseline of activity. Using a type of binding reporter, gain-of-signal activity can be used to understand changes in binding as they relate to gene RARG. To generalize the intended target to other relatable targets, this assay endpoint is annotated to the nuclear receptor intended target family, where the subfamily is non-steroidal.
Human recombinant retinoic acid receptor […] (RARgamma) receptors expressed in bacteria are used. Test compound and/or vehicle is incubated with the 25 nM receptors and binding buffer in modified Tris-HCl buffer pH 7.4 for 16 hours at 4C. Determination of the amount of complex formed is read spectrofluorimetrically (excitation:337 nm, emission:620/665 nm). Test compound-induced increase in fluorescence by 50 percent or more (>/= 50%) relative to the 0.3 uM AM580 response indicates possible RARgamma receptor agonist activity. […]

SMILES strings stand for the structures. Records with an inconclusive call do not appear. Active and inactive are the calls of the source. Rule for the calls: active = hit-call score of the fitted dose curve at least 0.9, where 1 is the maximum; inconclusive = response in the unintended direction; inactive = score below 0.9.

human Retinoic Acid Receptor gamma (RARg) Agonism, RARG (gene 5916), sequence (P13631 whole entry, looked up): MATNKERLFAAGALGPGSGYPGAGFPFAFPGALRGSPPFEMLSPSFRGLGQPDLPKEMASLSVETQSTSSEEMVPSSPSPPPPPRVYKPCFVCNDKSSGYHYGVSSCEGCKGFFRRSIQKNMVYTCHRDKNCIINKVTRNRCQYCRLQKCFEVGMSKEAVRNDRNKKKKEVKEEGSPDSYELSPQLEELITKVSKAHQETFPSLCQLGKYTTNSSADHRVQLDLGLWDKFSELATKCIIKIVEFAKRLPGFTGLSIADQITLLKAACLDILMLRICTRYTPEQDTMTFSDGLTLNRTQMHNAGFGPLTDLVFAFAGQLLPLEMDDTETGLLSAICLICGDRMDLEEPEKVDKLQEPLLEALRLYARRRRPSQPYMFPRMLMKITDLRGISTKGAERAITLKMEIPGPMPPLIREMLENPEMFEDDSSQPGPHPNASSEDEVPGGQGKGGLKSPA

As for `C[C@H]1C[C@@H]2[C@H]([C@@H](O)C[C@@]3(C)[C@H]2CC[C@]3(O)C(=O)CO)[C@@]2(C)C=CC(=O)C=C12`, the compound was classed as inactive.
